Results filed as inconclusive are left out. The source made the active and inactive calls. The call rests on the fitted dose curve; in most records, active means well fitted curve in the direction sought with a large enough effect in the signal ratio, with a control signal flat (not every such curve was filed as active); inconclusive means small, poorly fitted or top-dose-only effect, or effect the other way, or a change in a side signal; inactive means no such curve, though single readings can be large or run the other way; the % refers to the signal ratio.
Target: Tyrosine-protein phosphatase non-receptor type substrate 1 (Homo sapiens) + Leukocyte surface antigen CD47 (Homo sapiens) (UniProt P78324+Q08722)
Sequence (P78324 whole entry, looked up): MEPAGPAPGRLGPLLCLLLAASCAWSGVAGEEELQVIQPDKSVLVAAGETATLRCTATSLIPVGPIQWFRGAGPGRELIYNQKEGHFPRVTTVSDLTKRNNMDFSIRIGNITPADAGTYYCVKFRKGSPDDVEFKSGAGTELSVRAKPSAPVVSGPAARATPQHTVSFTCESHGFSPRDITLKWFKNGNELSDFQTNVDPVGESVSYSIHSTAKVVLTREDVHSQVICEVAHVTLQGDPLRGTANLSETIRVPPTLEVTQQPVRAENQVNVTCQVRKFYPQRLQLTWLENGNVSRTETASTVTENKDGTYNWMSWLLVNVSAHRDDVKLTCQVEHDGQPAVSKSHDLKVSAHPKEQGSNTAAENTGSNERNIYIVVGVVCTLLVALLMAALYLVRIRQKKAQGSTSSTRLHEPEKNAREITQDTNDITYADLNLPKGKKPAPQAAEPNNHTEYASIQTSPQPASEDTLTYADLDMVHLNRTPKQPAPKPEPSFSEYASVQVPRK
Sequence (Q08722 whole entry, looked up): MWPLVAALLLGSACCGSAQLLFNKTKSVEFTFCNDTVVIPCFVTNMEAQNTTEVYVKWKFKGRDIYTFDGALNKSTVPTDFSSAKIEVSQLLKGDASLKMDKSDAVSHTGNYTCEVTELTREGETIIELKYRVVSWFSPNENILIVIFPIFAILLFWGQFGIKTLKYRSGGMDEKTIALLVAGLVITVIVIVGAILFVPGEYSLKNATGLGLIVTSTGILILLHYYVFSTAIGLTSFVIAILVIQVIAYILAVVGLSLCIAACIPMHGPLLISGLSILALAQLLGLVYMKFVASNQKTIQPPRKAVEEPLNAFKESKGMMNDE
Assay: CD47-SIRPalpha protein protein interaction - LANCE assay qHTS validation (AID 1347057); further: 0% is about no effect
Conditions: Recombinant CD47-His / biotin-SIRPalpha, TR-FRET ratio; series mostly up to 38.3 µM; activity change, negative = inhibition: at the top concentration
Source text: SIRPalpha is a myeloid cell expressed immunomodulatory receptor that binds the tumor expressed immune checkpoint CD47. Therapeutic disruption of this interaction leads to immune-mediated tumor rejection. This assay was used to quantitate CD47-SIRPalpha binding biochemically and evaluate chemical libraries for novel CD47-SIRPalpha inhibitors. To recapitulate the biological interaction of CD47 and SIRPalpha, we designed expression constructs to produce their recombinant, soluble, extracellular interaction domains. CD47 was produced with an N-terminal 6His tag. SIRPalpha was produced with an N-terminal Avi-Tag for site-specific biotin incorporation. The CD47-SIRPalpha interaction was measured by TR-FRET using affinity tag linked reagents (anti-6His-Eu donor and streptavidin-APC acceptor). SIRPalpha without biotin incorporation was used as a positive control inhibitor.
PROTOCOL TABLE (as described by Miller, T. et al. 2019)
SEQUENCE No. (e.g., 1, 2, 3, etc.); […] (e.g., Cells, Incubation, Reagent, etc.); VALUE and DESCRIPTION.
1a. Reagent. 3 uL CD47-His (12.5 nM) and Anti-His Eu Donor reagent (3 nM) added to respective wells in Assay buffer; white/solid bottom high base, med bind 1536-well plates (Greiner 789075)
1b. Reagent. 2 uL Assay buffer negative control for background fluorescence
2. Reagent. 23 nL library compounds (7-pt, 1:4 intraplate titration series) or DMSO control transferred by Pin Tool
3. Centrifuge. Centrifuge plate for 30 s at 1000 RPM
4. Incubation.#Incubate reagents at room temperature for 30 min, protected from light
5. Reagent. 2 uL SIRPalpha-biotin (100 nM) in Assay buffer
6. Incubation.#Incubate reagents at room temperature for 30 min, protected from light
7. Reagent. 1 uL SAV-APC (26 nM) acceptor reagent added to respective wells
8. Centrifuge. Centrifuge plate for 30 s at 1000 RPM
9. Incubation. Incubate reagents at room temperature for 30 min, protected from light
10. Detector. Measure Top TR-FRET on EnVision (Eu/APC filter set); calculate ratio Ch1/Ch2
1. Assay buffer composition.#Phosphate buffered saline (PBS; 10 mM Phosphate, 137 mM NaCl, and 2.7 mM KCl; pH 7.4), 0.05% IGEPAL CA-630
2. 23nL of […] library compounds (7 plates) or DMSO vehicle control transferred to 9 Greiner white/solid bottom high base, TC plates in 7 interplate 1:5 titrations (see Yasgar, A. et al. 2008) with Pintool. Two of the 9 plates are DMSO-only in compound field at beginning and end of compound library-treated plates.
10. Detector settings#Mirror = LANCE/DELFIA Dual Enh; Ex. Filter = UV2[TRF] 320; Em. Filter = APC 665; 2nd Em. Filter = Europium 615; Measurement h = 6.5; Ex. light (%) = 100; Delay = 60 us; Window t = 100 us; No. Seq. windows = 1; Time between flashes = 2000us; No. of flashes = 100; No. of flashes for 2nd detector = 100; Calculation: "Ratio Ch1/Ch2"

Row | Compound | activity change, negative = inhibition
1 | CC(=O)SC1CC2=CC(=O)CC[C@]2(C)C2CC[C@@]3(C)C(CC[C@@]34CCC(=O)O4)C12 (stereo not given in full) | 1.51% (inactive)
2 | COC(=O)C(C)(N)Cc1ccc(O)cc1 (stereo not given) | -2.35% (inactive)
3 | COc1cc(N)c(Cl)cc1C(=O)OCCN1CCCCC1 | 1.1% (inactive)
4 | O=c1[nH]c2ccccc2c2ccccc12 | -0.308% (inactive)
5 | COc1ccccc1N1CCN(CCCNc2c(C)c(=O)n(C)c(=O)n2C)CC1 | -0.502% (inactive)
6 | CC(=O)[C@H]1CCC2C3CC=C4C[C@@H](OS(=O)(=O)O)CC[C@]4(C)C3CC[C@@]21C (stereo not given in full) | 2.23% (inactive)
7 | Nn1nnc2ccccc21 | 0.484% (inactive)
8 | O=c1cc(-c2ccccc2F)[nH]c2cc3c(cc12)OCO3 | 2.37% (inactive)
9 | CCCCCCCCCCCCCCCCCCOC[C@H](COP(=O)([O-])OCC[N+](C)(C)C)OC | 0.0609% (inactive)
10 | COc1ccc2c(c1)CCC1C2CC[C@@]2(C)C1CC[C@@H]2NCCCCCCN1C(=O)C=CC1=O (stereo not given in full) | 2.35% (inactive)
11 | C[C@H](O)C(=O)C1=Nc2c(nc(N)[nH]c2=O)NC1 | 0.578% (inactive)
12 | CC(C)(C)c1ccc(/C=C/C(=O)Nc2ccc3c(c2)OCCO3)cc1 | -0.0021% (inactive)
13 | CCOC(=O)C12CC1/C(=N/O)c1ccccc1O2 (stereo not given) | 1.98% (inactive)
14 | N=C(N)SCCc1cnc[nH]1 | 2.8% (inactive)
15 | CCCC(=O)NCCc1c2n(c3ccc(OC)cc13)CCCc1ccccc1-2 | -3.23% (inactive)
16 | Cn1cc(C(F)(F)F)nc1-c1ccc(OCC(O)CNCCOc2ccc(O)c(C(N)=O)c2)cc1 (stereo not given) | -0.559% (inactive)
17 | O=C(O)CCC(=O)N1CCCC1C(=O)O (stereo not given) | 1.85% (inactive)
18 | O=C1Nc2ccc(I)cc2/C1=C/c1cc(Br)c(O)c(Br)c1 | 1.97% (inactive)
19 | COc1ccc2c(c1)c(CC(=O)O)c(C)n2C(=O)c1ccccc1 | 1.1% (inactive)
20 | CC(C)(C)c1cc(/C=C(\C#N)C(N)=S)cc(C(C)(C)C)c1O | 1.21% (inactive)

Row | Compound | activity change, negative = inhibition
21 | COc1ccc(CCN(C)CCc2ccc(OC)c(OC)c2)cc1OC | 1.3% (inactive)
22 | NC(=Nc1ccccc1)NC(=O)c1nc(Cl)c(N)nc1N | 4.55% (inactive)
23 | NCC(O)c1ccc(O)c(O)c1 (stereo not given) | 0.352% (inactive)
24 | CC(C)(C)NCC(O)COc1cccc2[nH]c(=O)[nH]c12 (stereo not given) | 0.396% (inactive)
25 | O=C(O)/C=C/c1ccc(O)c(O)c1 | 1.6% (inactive)
26 | Cc1ccc2c(c1)C(N1CCN(C)CC1)=Nc1cccnc1N2 | 1.44% (inactive)
27 | NCCCCN=C(N)N | 1.4% (inactive)
28 | NC/C=C\C(=O)O | -0.279% (inactive)
29 | CCCn1c(=O)c2[nH]c(C3CCCC3)nc2n(CCC)c1=O | -0.463% (inactive)
30 | Nc1nc2c(cnn2CCc2ccccc2)c2nc(-c3ccco3)nn12 | 0.22% (inactive)
31 | COc1ccc(CCn2nnnc2C2(c3ccc(C)cc3)CC2)cc1 | 0.22% (inactive)
32 | NC(N)=NC(N)=Nc1cccc(Cl)c1 | -0.639% (inactive)
33 | CC(C)Cn1c(=O)n(C)c(=O)c2[nH]cnc21 | 0% (inactive)
34 | CC1CNCCN1S(=O)(=O)c1cccc2cnccc12 (stereo not given) | 1.28% (inactive)
35 | CN1CCC2(CCN3CCc4c(oc5ccccc45)C3C2)N(C)C1=O (stereo not given) | 0.923% (inactive)
36 | Nc1nc2[nH]c(=O)cnc2c(=O)[nH]1 | 1.58% (inactive)
37 | CC(N)(Cc1ccc(O)c(O)c1)C(=O)O (stereo not given) | -0.697% (inactive)
38 | CC1CCN=C(N)S1 (stereo not given) | -0.22% (inactive)
39 | N[C@@H](CCC(=O)N[C@H](CSN=O)C(=O)NCC(=O)O)C(=O)O | 2.4% (inactive)
40 | Nc1ncnc2c1nc(Sc1ccc(Cl)cc1)n2[C@H]1OC2COP(=O)(O)O[C@@H]2C1O (stereo not given in full) | 1.32% (inactive)

Source: PubChem BioAssay (NCATS)
